Rab9 promoter act: activators of Rab9 promoter. 2.8% of 320,000 active. Potency, µM (series often up to 9.22 µM), for inactives: at the highest dose activation, negative = inhibition, hits mostly activators. Huh7 Rab9 promoter-luciferase reporter, luminescence, 24 h. AID 485297; further: % of control where 0% means no effect; nearly all actives have a fitted effect of over 60% in size
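Promoter activation is measured as luciferase luminescence in Huh7 cells stably transfected with a Rab9 promoter–luciferase construct, following 24 h compound exposure at 37 °C and 10 min reagent incubation at ambient temperature.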
NPC1 prom act: activators of NPC1 promoter; Huh7 NPC1 promoter luciferase reporter, 24 h; Potency, µM (highest dose often 9.22 µM), inactives show at the highest dose activation, actives largely listed as activators; 2.4% of 320,000 active; AID 485313; further: % of control where 0% means no effect; nearly all actives have a fitted effect of over 60% in size
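Stable NPC1-promoter luciferase Huh7 line; cpd (DMSO) 24 h, 37 °C, 5% CO2; Amplite luciferase reagent 10 min RT; luminescence readout. qHTS format.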
ELG1 genotox: genotoxicity induction in ELG1-luciferase HEK293T cells. 1.3% of 330,000 active. HEK293T ELG1-luciferase reporter, luminescence, 16 h. Potency, µM (doses to about 46 µM), for the others: at the highest dose activity change, positive = activation, hits mostly activators; further: % of control where 0% means no effect; nearly all actives have a fitted effect of over 60% in size
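Reporter readout depends on ELG1 protein level, which increases with genetic stress. After 16 hr compound exposure at 37 °C, luciferase activity was quantified using ONE-Glo.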
SMN2 splice enh: SMN2 splice variant enhancement; 2.8% of 210,000 active; HEK293 SMN2-luciferase splicing reporter, luminescence, 30-36 h; Potency, µM (highest dose often 46.1 µM), for inactives: top-dose activity change, positive = activation, actives largely listed as activators; further: % of control where 0% means no effect; nearly all actives have a fitted effect of over 55% in size
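HEK293 cells carry an SMN2 […]–luciferase reporter in which exon 7 inclusion puts luciferase in frame. Cells were plated 10-12 h before compound addition, then incubated 30-36 h at 37C. ONE-Glo luminescence was read; sodium butyrate at 4.5 mM final served as control.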
FLuc counter: counter-screen for miR-21 project: firefly luciferase inhibitors or activators; purified FLuc, Km substrates, luminescence inhibition; Potency, µM (series often up to 57.5 µM), inactives show at the top dose activity change, negative = inhibition, hits mostly inhibitors; 6.9% of 360,000 active;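 further: plate controls were vehicle for no effect and reference inhibitor for full effect; nearly all actives have a fitted effect of over 55% in size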
Target sequence (P08659 whole entry, looked up): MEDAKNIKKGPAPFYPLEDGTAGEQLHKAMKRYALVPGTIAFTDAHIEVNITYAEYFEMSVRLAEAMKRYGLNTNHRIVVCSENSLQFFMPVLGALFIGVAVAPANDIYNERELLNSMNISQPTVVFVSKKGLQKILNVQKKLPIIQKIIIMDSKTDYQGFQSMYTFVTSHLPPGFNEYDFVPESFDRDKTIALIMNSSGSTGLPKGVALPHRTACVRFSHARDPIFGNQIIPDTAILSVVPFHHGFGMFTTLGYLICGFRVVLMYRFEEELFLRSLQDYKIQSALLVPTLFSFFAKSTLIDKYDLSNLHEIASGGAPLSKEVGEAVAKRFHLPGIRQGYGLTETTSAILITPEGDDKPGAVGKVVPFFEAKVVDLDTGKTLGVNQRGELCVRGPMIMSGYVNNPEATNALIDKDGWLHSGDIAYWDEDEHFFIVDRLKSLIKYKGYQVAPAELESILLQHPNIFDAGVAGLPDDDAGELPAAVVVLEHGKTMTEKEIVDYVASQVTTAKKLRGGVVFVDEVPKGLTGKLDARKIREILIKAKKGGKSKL
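Purified P. pyralis luciferase, 10 nM final, with Km-level 10 uM D-luciferin and 10 uM ATP in 50 mM Tris acetate pH 7.5, 10 mM Mg acetate, 0.01% Tween-20, 0.05% BSA; 6-point qHTS titration about 60 µM downward; luminescence read.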
* hit, by the source's call; ? = inconclusive; nt = not tested or not shown; [ ] = another dose, or the depositor's remark. Shown are actives, neighbours in structure and some others; about 7.4% of the full set was active somewhere. The call rests on the fitted dose curve; in most records, active means well fitted curve in the direction sought with a large enough effect; inconclusive means small, poorly fitted or top-dose-only effect, or another doubt; inactive means no such curve, though single readings can be large; an effect the other way counts as inactive or inconclusive. Potency means the concentration at half of the fitted maximal effect.

SMILES	Rab9 promoter act	NPC1 prom act	ELG1 genotox	SMN2 splice enh	FLuc counter
CCN(CC)S(=O)(=O)c1cc(NC(=O)CSc2nnc(-c3cccs3)o2)ccc1C	-7%	0%	6%	29%	-18%
CCOCCc1nn2c(=O)cc(COC(=O)c3ccco3)nc2s1	nt	nt	nt	nt	-4%
COc1ccccc1NC(=O)N1CCCC1C(=O)NCc1ccccc1F (centres undefined)	-8%	1%	13%	6.3µM*	-2%
COc1ccccc1/C=N/NC(=O)c1ccc(Br)cc1	1%	-3%	-5%	7%	13µM*
CCN(CC)S(=O)(=O)c1cccc(NC(=O)CCSc2ccc(Cl)cc2)c1	-2%	-3%	-7%	-33%	-2%
C/C(=N\NC(=O)c1cccc(Br)c1)c1cccc(NC(=O)c2ccc(C)o2)c1	2%	0%	-2%	-1%	17µM*
O=C(NNc1nc2ccccc2s1)C1CC1	1%	3%	2%	7%	-14%
Cc1ccc(OCc2cc(C(=O)NCC3COCCO3)no2)cc1C (centres undefined)	nt	1%	18%	nt	?
Cc1ccc(NC(=O)c2ccc(NS(=O)(=O)c3cccc4cccnc34)cc2)cc1	-3%[1.84 µM]	-4%	-2%	nt	17µM*
O=C(O)/C=C\C(=O)Nc1ccccc1C#Cc1ccc(Br)cc1	16%	-1%	13%	-5%	27µM*
O=C(NCc1ccc2c(c1)CCO2)Nc1ccccc1	3.2µM*	3.5µM*	?	nt	15µM*
COc1ccc(N/C=C/C(=O)c2ccc(Cl)cc2)cc1	0.71µM*	0.79µM*	3.7µM*	4.5µM*	0.6µM*
COc1ccc(NC(=O)N2CCCC3(CCN(C(=O)c4c(C)noc4C)CC3)C2)cc1	nt	nt	nt	0%	nt
Cc1ccnc(SCc2ccc(C(=O)O)cc2)n1	-2%	-3%	0%	nt	-2%
COc1ccc(NC(=O)CN(C)C(=O)CNC(=O)c2sc3ccccc3c2Cl)cc1	?	?	?	nt	3µM*
CC1(C)CC(=O)C(C(C2=C(O)CC(C)(C)CC2=O)c2ccc([N+](=O)[O-])cc2)C(=O)C1 (centres undefined)	2%	1%	5%	nt	0%
Cc1cc(C)cc(OCC(=O)Nc2ccc(N3CCCCC3)cc2)c1	-2%	-3%	1%	nt	9%
COc1ccccc1NC(=O)C(=O)c1cn(CC(=O)N2CCOCC2)c2ccccc12	?	?	?	nt	4.8µM*
O=C(N/N=C/c1ccc(Br)s1)c1ccco1	?	?	?	nt	21µM*
CCCCOC(=O)Nc1nnc(CC)s1	?	16%	15µM*	14%	?
O=C(Nc1scc(-c2ccccc2)c1C(=O)O)c1ccccc1F	20%	21%	6%	nt	27µM*
CC(=O)Nc1cc(NC(C)=O)cc(-c2nc3ccccc3[nH]2)c1	-3%	-8%	3%	16%	-17%
Cc1cc(C(=O)CSc2nc(N)cc(N)n2)c(C)n1C1CC1	-4%	-2%	-12%	-14%	-4%
CC1=NN(CCC#N)C(=O)/C1=C/c1ccc(N(C)C)cc1	3%	1%	5%	0%	19µM*
COc1cccc(NC(=O)Cn2c(=O)n(Cc3ccc(C(=O)NCc4ccc(C)cc4)cc3)c(=O)c3ccccc32)c1	nt	nt	nt	-11%	4%
SMILES	Rab9 promoter act	NPC1 prom act	ELG1 genotox	SMN2 splice enh	FLuc counter
CCN(CC)C(=S)SCC(=O)c1ccc(Br)cc1	?	?	?	?	19µM*
O=C(CSc1nnc(SCc2ccc(Cl)cc2)s1)N/N=C/c1c[nH]c2ccccc12	-3%	7%	10%	-22%	-5%
CCOc1ccc(/C=C/C(=O)OCC(=O)Nc2cccc(S(=O)(=O)N3CCCC3)c2)cc1	-1%	-1%	-1%	nt	2.1µM*
Nc1nonc1C(=O)NCCNc1ccc([N+](=O)[O-])cc1	3%	-1%	-2%	nt	4%
N#C/C(=C\c1ccc(-c2ccccc2[N+](=O)[O-])o1)C(N)=O	-1%	-2%	0%	nt	3%
CN(C)/C=N/C(=S)Nc1ccc(Cl)c(Cl)c1	24%	18%	?	13%	17µM*
O=C(NNc1nc2c(F)cccc2s1)C1=COCCO1	3%	0%	1%	3%	1%
CC(=O)Nc1cccc(C(=O)NCCc2ccco2)c1	?	?	23µM*	nt	?
O=C1OC2(CCCCC2)CC2=C1C1O[C@](CCCCN3C(=O)c4ccccc4C3=O)(Cc3ccccc31)O2	-9%[1.84 µM]	-4%[1.84 µM]	nt	nt	2%[11.5 µM]
Cc1cccc(C(=O)OCC(=O)c2ccc3c(c2)OCO3)c1O	1.4µM*	0.45µM*	2.6µM*	nt	0.38µM*
CCOc1ccc2nc(Cl)sc2c1	4%	1%	0%	10%	-11%
CCOc1ccccc1N(C)C(=O)NCc1noc2ccccc12	nt	nt	nt	nt	3%
CC(=O)c1ccc(OCc2cc(C(=O)N3CCCCC3c3cccnc3)no2)cc1 (centres undefined)	?	?	?	nt	27µM*
CCOC(=O)c1ccc(NC(=O)Cn2cc(C(=O)c3ccc(Cl)cc3)c(=O)c3ccc(C)nc32)cc1	nt	nt	nt	nt	2%
CN(/N=C/c1cccc(Br)c1)C1=NS(=O)(=O)c2ccccc21	2%	-4%	-3%	nt	0%
CC(=O)Cc1nsc(NC(=O)c2ccc(-c3ccccc3Cl)o2)n1	8%	4%	?	11µM*	11µM*
O=C(NC(=S)NCCC1=CCCCC1)c1cccnc1	3%	-4%	3%	nt	1%
Oc1cccc(-c2nc3ccc4ccccc4c3c3c2CCC3)c1	?	?	18%	?	6µM*
CCC(C)n1c(/C=C/c2ccccc2)nc2ccccc21 (centres undefined)	3%	-2%	0%	13%	12µM*
CC(=O)Nc1ccc2nc(C3CC3)n(Cc3ccc(Cl)cc3)c(=O)c2c1	3.5µM*	3.5µM*	?	10µM*	21µM*
COCCn1c(C(F)(F)F)ccc(NC(=O)c2ccccc2)c1=O	1.3µM*	1.4µM*	7.3µM*	nt	7.6µM*
CCOC(=O)CNC(=O)Nc1nnc(-c2ccc(OCC)cc2)o1	3%	23%	8%	-7%	12µM*
CCNC(=S)N1CCN(c2nc(-c3cccc(OC)c3)cs2)CC1	3%	3%	-8%	nt	19µM*
COc1cc(CNC(=O)c2ccc3oc(C(C)C)nc3c2)cc(OC)c1	-1%	0%	-4%	nt	-20%
Cn1cccc1C(=O)Nc1nc(-c2ccccn2)cs1	1.8µM*	2µM*	16%	25%	8.5µM*
CCc1nnc(NC(=O)CN2CCCC(C)C2)s1 (centres undefined)	-1%	-2%	0%	nt	1%
COc1cc(OC)cc(-c2nc3nc(C)c(CCC(=O)Nc4ccc(Cl)cc4)c(C)n3n2)c1	nt	nt	nt	-2%	-13%
Cc1cc(OCC(=O)N(C)Cc2ccccc2)ccc1Cl	4.5µM*	?	14%	nt	15µM*

Bioassay records: PubChem, National Center for Advancing Translational Sciences (NCATS)
